Hit rate of the full screen: of about 2,100 compounds, about 760 (36%) were called active.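 Rule for the calls: active = thallium-flux fluorescence traces judged by eye to show enhanced or reduced glutamate response, manual score 1 or -1, so both directions (some results past the limit were not filed as active); inactive = the rest, including fluorescent or raised-baseline compounds.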 The list is a sample of the results.

A short description of this test: non-GIRK thallium flux modulation in mGlu8 cells, confirmation, counter-screen for GIRK activator project, cell-based, HEK-293 rmGlu8, no GIRK (AID 623868).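 Note: extra codes mark interference with 3 for fluorescent and 4 for baseline rise.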 The settings on record: thallium flux fluorescence, at 10 µM, actives lie on both sides, codes: 1 enhancer, -1 blocker, 0 none, thallium stimulus containing EC20 glutamate. For orientation: Counterscreens check selectivity or assay interference.
In the case of `CCN(CC(=O)c1c(N)n(C)c(=O)n(C)c1=O)c1cccc2ccccc12`, the manual score is 0 (inactive).

As for `COc1ccc2c(c1)C(C)=CC(C)(C)N2C(=O)CNCc1ccc2c(c1)OCO2`, the manual score was 0 (inactive).

With `Cc1nc(NCCc2ccc(S(N)(=O)=O)cc2)c2c(C)c(C)sc2n1`, the manual score was 1 (active).

Turning to `CC(/C=C/c1ccccc1)=N/NC(=O)c1cc([N+](=O)[O-])cc([N+](=O)[O-])c1`, the manual score was 0 (inactive).

`O=c1c2c3c(sc2nc2n1CCCCC2)CCCCC3`: the manual score is 0 (inactive).

`COc1ccc(-n2c(=O)[nH]cc(C(=O)Nc3ccc(NC(C)=O)cc3)c2=O)cc1`: the manual score is 0 (inactive).

`Cc1cccc(/C=C/C(=O)c2cc(Br)ccc(=O)c2O)c1`: the manual score was 1 (active).

Turning to `CCN=c1scc(-c2ccco2)n1/N=C/c1ccc(O)cc1`, the manual score was 0 (inactive).

For `Cn1c(SCC(=O)N2c3ccccc3CCc3ccccc32)nnc1-c1ccc(O)cc1`, the manual score was 0 (inactive).

For `O=C(CCn1c(=O)oc2ccccc21)N1CCN(c2ccccc2Cl)CC1`, the manual score was 0 (inactive).

With `CC(C)(C)c1ccc(C(=O)NC(=S)Nc2nc3c(s2)CCCC3)cc1`, the manual score is 1 (active).

For `CC(C)(C)NC(=O)C(c1ccncc1)N(C(=O)c1csnn1)c1ccccc1` (centres undefined), the manual score was 0 (inactive).

For `O=C(Nn1c(C2CCCCC2)nc2ccccc2c1=O)c1ccc([N+](=O)[O-])cc1Cl`, the manual score was 0 (inactive).

As to `O=C(NC(=S)N1CCN(Cc2ccccc2)CC1)c1ccccc1`, the manual score is 1 (active).

Take `CCc1ccc(/C=C/C(=O)C2C(=O)c3ccccc3C2=O)cc1`: the manual score was 1 (active).

As to `COCC(=O)/C=C1\Sc2ccccc2N1C`, the manual score is 0 (inactive).

Regarding `CCn1c(=NC(=O)CSC(C)=O)sc2ccccc21`, the manual score was 1 (active).

As to `CCCc1nc2ccccc2c(=O)n1/N=C/c1c(C)[nH]n(-c2ccc(C)cc2)c1=O`, the manual score was 1 (active).

Consider `Cc1nnc(NC(=O)CCSc2ccccc2)s1`, for which the manual score is 0 (inactive).

As to `COC(=O)c1ccc(NC(=S)NC(=O)c2cc(-c3ccccc3)nc3ccccc23)cc1`, the manual score was 1 (active).

`COCCCN(C(=S)Nc1cccc(Cl)c1)C(C)c1ccncc1` (centres undefined): the manual score is 0 (inactive).

As for `Clc1ccc(/C=N/Nc2nc(Cl)nc3ccccc23)cc1`, the manual score was 0 (inactive).

Turning to `CC1(C)Cc2ccccc2-c2nnc(SCC(=O)Nc3nc4ccccc4s3)n21`, the manual score was 0 (inactive).

As for `COC(=O)c1ccc(C)c(NC(=O)CN2C(=O)c3ccccc3S2(=O)=O)c1`, the manual score is 0 (inactive).

Consider `COc1ccc(Cn2nnnc2C(c2ccc(F)cc2)N2CCN(C3CCCC3)CC2)cc1` (centres undefined), for which the manual score was 0 (inactive).

Consider `O=C(NC(=S)Nc1nc2ccccc2s1)c1cccs1`, for which the manual score was 1 (active).

In the case of `C/C(=N\NC(=S)NCCc1ccccc1)c1cccs1`, the manual score is 3 (inactive).

In the case of `COc1ccc(C(OC(=O)c2cccs2)C(=O)NCC2CCCO2)cc1` (centres undefined), the manual score was 0 (inactive).

Regarding `O=C(C1CCN(S(=O)(=O)c2cccc3cccnc23)CC1)N1CC=C(c2ccccc2)CC1`, the manual score is -1 (active).

The values above are taken from PubChem BioAssay AID623868 (Vanderbilt High Throughput Screening Facility, 2012).
